# Source: the supplement of paper PMC6089552
# Out of some 3,200 compounds screened, about 300 (9.4%) showed activity. What follows is part of a selection rich in actives, with near analogues and random picks from the rest.
# System: A673/TR/shEF
# Experiment: cell viability (LOESS-normalised, relative to median of negative controls) (log2 ratio); higher = more viable cells (less compound effect), active = hit call of the paper (over 3 MAD below the median)
# Details: treatment time: 72 h
# Procedure, shortened: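 A673/TR/shEF Ewing sarcoma cells were plated at 1,500 per well in 384-well plates and cultured with or without doxycycline, added 24 h before compounds, to induce EWS-FLI1 shRNA knockdown. Library compounds at two or more concentrations, alongside DMSO controls, were applied for three days. Cell viability was measured by CellTiter-Glo luminescence on an Envision reader. Readings were LOESS-corrected per plate, divided by the median of negative controls and log2-transformed, and hits were wells lying at least three median absolute deviations from the median of all screened wells.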
# [1] = 0.103 µM, library screen: screen3, EWS-FLI1 expression: high (no doxycycline)
# [2] = 0.103 µM, library screen: screen3, EWS-FLI1 expression: low (doxycycline-induced shRNA knockdown)
# [3] = 0.308 µM, library screen: screen3, EWS-FLI1 expression: high (no doxycycline)
# [4] = 0.308 µM, library screen: screen3, EWS-FLI1 expression: low (doxycycline-induced shRNA knockdown)
# [5] = 0.926 µM, library screen: screen3, EWS-FLI1 expression: high (no doxycycline)
# [6] = 0.926 µM, library screen: screen3, EWS-FLI1 expression: low (doxycycline-induced shRNA knockdown)
# [7] = 2.8 µM, library screen: screen3, EWS-FLI1 expression: high (no doxycycline)
# [8] = 2.8 µM, library screen: screen3, EWS-FLI1 expression: low (doxycycline-induced shRNA knockdown)
# [9] = 8.3 µM, library screen: screen3, EWS-FLI1 expression: high (no doxycycline)
# [10] = 8.3 µM, library screen: screen3, EWS-FLI1 expression: low (doxycycline-induced shRNA knockdown)
# [11] = 25 µM, library screen: screen3, EWS-FLI1 expression: high (no doxycycline)
# [12] = 25 µM, library screen: screen3, EWS-FLI1 expression: low (doxycycline-induced shRNA knockdown)
# [13] = 0.25 µM, library screen: screen1, EWS-FLI1 expression: high (no doxycycline)
# [14] = 0.25 µM, library screen: screen1, EWS-FLI1 expression: low (doxycycline-induced shRNA knockdown)
# [15] = 2.5 µM, library screen: screen1, EWS-FLI1 expression: high (no doxycycline)
# [16] = 2.5 µM, library screen: screen1, EWS-FLI1 expression: low (doxycycline-induced shRNA knockdown)
# [17] = 0.25 µM, library screen: screen2, EWS-FLI1 expression: high (no doxycycline)
# [18] = 0.25 µM, library screen: screen2, EWS-FLI1 expression: low (doxycycline-induced shRNA knockdown)
# [19] = 2.5 µM, library screen: screen2, EWS-FLI1 expression: high (no doxycycline)
# [20] = 2.5 µM, library screen: screen2, EWS-FLI1 expression: low (doxycycline-induced shRNA knockdown)
smiles,measurement,setting,value
COC(=O)Nc1ccc(-c2nc(N3CCOCC3)c3cnn(C4CCN(Cc5cccnc5)CC4)c3n2)cc1,cell viability (log2),[1],-0.0181 (inactive)
same,cell viability (log2),[2],0.0282 (inactive)
same,cell viability (log2),[3],-0.00456 (inactive)
same,cell viability (log2),[4],-0.0439 (inactive)
same,cell viability (log2),[5],-0.169 (inactive)
same,cell viability (log2),[6],-0.0706 (inactive)
same,cell viability (log2),[7],-0.33 (active)
same,cell viability (log2),[8],-0.297 (active)
same,cell viability (log2),[9],-0.973 (active)
same,cell viability (log2),[10],-0.691 (active)
same,cell viability (log2),[11],-1.84 (active)
same,cell viability (log2),[12],-1.76 (active)
COC(=O)Nc1ccc(-c2nc(N3CCOCC3)c3cnn(C4CCN(C(=O)OC)CC4)c3n2)cc1,cell viability (log2),[1],-0.0923 (inactive)
same,cell viability (log2),[2],0.0164 (inactive)
same,cell viability (log2),[3],-0.0767 (inactive)
same,cell viability (log2),[4],-0.0949 (inactive)
same,cell viability (log2),[5],-0.134 (inactive)
same,cell viability (log2),[6],-0.0918 (inactive)
same,cell viability (log2),[7],-0.281 (active)
same,cell viability (log2),[8],-0.237 (active)
same,cell viability (log2),[9],-0.419 (active)
same,cell viability (log2),[10],-0.244 (active)
same,cell viability (log2),[11],-0.744 (active)
same,cell viability (log2),[12],-0.369 (active)
COc1cc(/C=C/C(=O)/C=C(O)/C=C/c2ccc(O)c(OC)c2)ccc1O,cell viability (log2),[13],0.0822 (inactive)
same,cell viability (log2),[14],0.0311 (inactive)
same,cell viability (log2),[15],0.0603 (inactive)
same,cell viability (log2),[16],-0.0173 (inactive)
COC(=O)c1c(C)c2c(c(C)c1OC(C)=O)OC(=O)c1c(C)c(Cl)c(OC(C)=O)c(Cl)c1O2,cell viability (log2),[13],0.0638 (inactive)
same,cell viability (log2),[14],0.0229 (inactive)
same,cell viability (log2),[15],0.0457 (inactive)
same,cell viability (log2),[16],-0.0376 (inactive)
C/C1=C2N=C(/C=C3N=C(/C(C)=C4\[N-]C(C(CC(N)=O)C4(C)CCC(=O)NCC(C)OP(=O)([O-])OC4C(CO)OC(n5cnc6cc(C)c(C)cc65)C4O)C4(C)N=C1C(CCC(N)=O)C4(C)CC(N)=O)C(CCC(N)=O)C\3(C)C)C(CCC(N)=O)C/2(C)CC(N)=O.[Co+3] (configuration not stated),cell viability (log2),[13],-0.0019 (inactive)
same,cell viability (log2),[14],0.0391 (inactive)
same,cell viability (log2),[15],0.0729 (inactive)
same,cell viability (log2),[16],0.0491 (inactive)
COc1cc(CN2CCN(Cc3cccc(Cl)c3)CC2)c([N+](=O)[O-])cc1OC,cell viability (log2),[13],0.103 (inactive)
same,cell viability (log2),[14],0.0472 (inactive)
same,cell viability (log2),[15],0.18 (inactive)
same,cell viability (log2),[16],0.111 (inactive)
CCc1c(C)c(C#N)c2nc3ccccc3n2c1N1CCN(C)CC1,cell viability (log2),[13],0.145 (inactive)
same,cell viability (log2),[14],0.157 (inactive)
same,cell viability (log2),[15],0.118 (inactive)
same,cell viability (log2),[16],0.0375 (inactive)
COc1cc(/C=C(\C#N)C(=O)c2ccc(O)c(O)c2)cc(I)c1O,cell viability (log2),[17],0.152 (inactive)
same,cell viability (log2),[18],0.068 (inactive)
same,cell viability (log2),[19],0.173 (inactive)
same,cell viability (log2),[20],-0.0106 (inactive)
N#C/C(=C\c1ccc(O)c(O)c1)C(=O)NCCCNC(=O)/C(C#N)=C/c1ccc(O)c(O)c1,cell viability (log2),[17],0.153 (inactive)
same,cell viability (log2),[18],0.132 (inactive)
same,cell viability (log2),[19],0.199 (inactive)
same,cell viability (log2),[20],0.0575 (inactive)
N#C/C(=C\c1ccc(O)c(O)c1)C(=O)c1ccc(O)c(O)c1,cell viability (log2),[17],-0.567 (active)
same,cell viability (log2),[18],-0.546 (active)
same,cell viability (log2),[19],-2.72 (active)
same,cell viability (log2),[20],-2.83 (active)
N#C/C(=C\c1ccc(O)c(O)c1)C(N)=O,cell viability (log2),"0.025 µM, library screen: screen1, EWS-FLI1 expression: high (no doxycycline)",0.246 (inactive)
same,cell viability (log2),"0.025 µM, library screen: screen1, EWS-FLI1 expression: low (doxycycline-induced shRNA knockdown)",0.0278 (inactive)
same,cell viability (log2),[13],0.319
same,cell viability (log2),[14],0.0878 (inactive)
same,cell viability (log2),[15],-0.381 (active)
same,cell viability (log2),[16],0.0598 (inactive)
same,cell viability (log2),"25 µM, library screen: screen1, EWS-FLI1 expression: high (no doxycycline)",-0.224 (active)
same,cell viability (log2),"25 µM, library screen: screen1, EWS-FLI1 expression: low (doxycycline-induced shRNA knockdown)",0.125 (inactive)
N#C/C(=C\c1c[nH]c2ccccc12)C(=O)c1ccc(O)c(O)c1,cell viability (log2),[17],0.155 (inactive)
same,cell viability (log2),[18],0.0215 (inactive)
same,cell viability (log2),[19],0.202 (inactive)
same,cell viability (log2),[20],0.127 (inactive)
c1coc(CN2CCN(Cc3ccc4ccccc4c3)CC2)c1,cell viability (log2),[13],0.0477 (inactive)
same,cell viability (log2),[14],0.0071 (inactive)
same,cell viability (log2),[15],0.142 (inactive)
same,cell viability (log2),[16],0.0832 (inactive)
COc1ccc2c(c1)CCC1C2CCC2(C)C1C[C@@H](O)[C@@H]2O (some centres not stated),cell viability (log2),[13],0.105 (inactive)
same,cell viability (log2),[14],0.0162 (inactive)
same,cell viability (log2),[15],0.204 (inactive)
same,cell viability (log2),[16],-0.0118 (inactive)
OC[C@H]1O[C@@H](n2cnc3c(NCCc4ccccc4)ncnc32)C(O)[C@H]1O (some centres not stated),cell viability (log2),[17],0.15 (inactive)
same,cell viability (log2),[18],0.163 (inactive)
same,cell viability (log2),[19],0.0914 (inactive)
same,cell viability (log2),[20],0.0608 (inactive)
O=C(O)CCC(=O)OCC(NC(=O)C(Cl)Cl)C(O)c1ccc([N+](=O)[O-])cc1 (configuration not stated),cell viability (log2),"0.025 µM, library screen: screen2, EWS-FLI1 expression: high (no doxycycline)",0.127 (inactive)
same,cell viability (log2),"0.025 µM, library screen: screen2, EWS-FLI1 expression: low (doxycycline-induced shRNA knockdown)",0.0706 (inactive)
same,cell viability (log2),[13],-0.0271 (inactive)
same,cell viability (log2),[14],0.0474 (inactive)
same,cell viability (log2),[17],0.193 (inactive)
same,cell viability (log2),[18],-0.0115 (inactive)
same,cell viability (log2),[15],0.0762 (inactive)
same,cell viability (log2),[16],0.177 (inactive)
same,cell viability (log2),[19],0.153 (inactive)
same,cell viability (log2),[20],0.083 (inactive)
same,cell viability (log2),"25 µM, library screen: screen2, EWS-FLI1 expression: high (no doxycycline)",0.0706 (inactive)
same,cell viability (log2),"25 µM, library screen: screen2, EWS-FLI1 expression: low (doxycycline-induced shRNA knockdown)",0.0478 (inactive)
